Measured values reported in PubChem BioAssay.
Results with a measured potency or affinity are listed apart. Calls of active or inactive are those of the source. The limit is not given here; nearly all actives have IC50 up to about 0.98 µM.

These molecules were tested against Calcium-dependent protein kinase 1 (Plasmodium falciparum (isolate 3D7)) (UniProt P62344) (assay: PfCDPK1 kinase inhibitors, biochemical, TCAMS library (AID 1159585;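 also: inhibitors leave more ATP so luminescence rises with inhibition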)). Conditions: recombinant PfCDPK1, Kinase-Glo ATP depletion luminescence.
Chain of Calcium-dependent protein kinase 1 (Plasmodium falciparum (isolate 3D7)) (P62344 whole entry, looked up): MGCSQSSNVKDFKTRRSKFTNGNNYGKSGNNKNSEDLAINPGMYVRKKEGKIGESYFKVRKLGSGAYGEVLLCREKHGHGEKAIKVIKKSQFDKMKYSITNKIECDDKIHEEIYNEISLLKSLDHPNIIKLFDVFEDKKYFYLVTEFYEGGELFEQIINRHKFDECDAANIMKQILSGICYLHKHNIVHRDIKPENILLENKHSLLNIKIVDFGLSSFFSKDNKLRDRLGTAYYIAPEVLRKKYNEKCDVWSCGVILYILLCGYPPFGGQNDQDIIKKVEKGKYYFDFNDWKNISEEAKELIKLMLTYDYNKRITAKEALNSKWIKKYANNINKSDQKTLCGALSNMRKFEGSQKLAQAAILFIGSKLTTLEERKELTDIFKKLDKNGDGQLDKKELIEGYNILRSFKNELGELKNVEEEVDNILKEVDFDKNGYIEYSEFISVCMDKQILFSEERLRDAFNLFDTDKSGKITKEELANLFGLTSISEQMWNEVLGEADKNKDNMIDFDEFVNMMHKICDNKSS

Row | SMILES | outcome
1 | CCOC(=O)[C@H](Cc1cc([N+](=O)[O-])c(Oc2ccc(OC)c(Cc3ccc(OC)c(C(C)C)c3)c2)c([N+](=O)[O-])c1)NC(=O)C(F)(F)F | inactive
2 | CCC1N=C(N)N=C(N)N1OCc1ccc(Cl)c(Cl)c1 (centres undefined) | inactive
3 | CC(C)(C)c1ccccc1OCCCON1C(N)=NC(N)=NC1(C)C | inactive
4 | COc1ccccc1-c1cccc2c(NC(=O)Nc3ccc4nccc(N5CCN(C)CC5)c4c3)ccnc12 | inactive
5 | CC(C)(C)c1ccc2nccc(Nc3cccc(O)c3)c2c1 | inactive
6 | CCc1cn2c3c(cc(C(=O)N[C@@H](Cc4cccc(Cl)c4)[C@H](O)CNC4CCOCC4)cc13)N(C)S(=O)(=O)CC2 | inactive
7 | CC[C@H](C)CNC(=O)c1ccnc(-c2ccc(CN3CCC(N4CCCC4)CC3)cc2)c1 | inactive
8 | Cc1cccc(Nc2nc(C)cc(N3CCCN(CC4CCCCC4)CC3)n2)c1 | inactive
9 | CCCCN1CCN(c2cc(NS(=O)(=O)c3cccc(C(=O)Nc4ccc(C(F)(F)F)cc4)c3)ccc2OC)CC1 | inactive
10 | CCC1(CC)N=C(N)N=C(N)N1OCc1ccc(Cl)c(Cl)c1 | inactive
11 | CNC(=O)C(C)N(c1ccc(Cl)cc1)c1nc(C(C)(C)C)cs1 (centres undefined) | inactive
12 | CCC[C@@H]([C@@H](CC(C)C)C(=O)N[C@@H](CCCCNC(=O)c1ccccn1)C(=O)Nc1nccs1)N(O)C=O | inactive
13 | CCN=C1NC2=C(CC(C(C)(C)C)CC2)C2(CCC(C(C)(C)C)CC2)S1 (centres undefined) | inactive
14 | C[C@@H]1CN(c2ncc(-c3ccc(CNC4Cc5ccccc5C4)cc3)cn2)C[C@H](C)N1 | inactive
15 | O=C(NCc1ccc(Cl)c(Cl)c1)c1cccc(C2CCCN(Cc3ccc4nc[nH]c4c3)C2)c1 (centres undefined) | inactive
16 | Cc1ccc2c(Cl)c(C(=O)N3CC(C)OC(C)C3)sc2c1 (centres undefined) | inactive
17 | COc1cccc(Nc2nc(N)c3ccccc3n2)c1 | inactive
18 | Cc1c(CCNC(=O)CCCN2CC(C)CC(C)C2)c2ccccc2n1C (centres undefined) | inactive
19 | COc1ccc2nccc([C@@H](O)CN3CCC(NC(=O)c4nc(Cl)c(Cl)c(N)c4Cl)CC3)c2c1 | inactive
20 | O=C(c1cc(C(=O)NC2CCCCC2)c(=O)n(C2CCCCC2)c1)c1cc(F)ccc1O | inactive
21 | O=C(Nc1cccc(CN2CCN(Cc3cccc(O)c3)CC2)c1)c1cc2ccccc2s1 | inactive
22 | CC(C)C[C@H](NC(=O)c1cc2ccccc2s1)C(=O)N[C@H]1CCN(Cc2ccc(OCCCN(C)C)c(Cl)c2)C1 | inactive
23 | O=C(CCOc1ccccc1)NCC1CCCO1 (centres undefined) | inactive
24 | COc1ccccc1Nc1nc(C)cc(NCc2ccc(-n3ccnc3)cc2)n1 | inactive
25 | O=C(N[C@@H](CC1CCCCC1)C(=O)NCCN1CCCCC1)c1ccc(O)c(-c2ccc(Cl)c(Cl)c2)c1 | inactive
26 | O=C(Nc1ccc(Cl)cc1)c1ccc(CN2CCCN(CC3CCCCC3)CC2)cc1 | inactive
27 | CCCc1cc(OC)c(CC2c3cccc(O)c3CCN2C)cc1OC (centres undefined) | inactive
28 | CCC1CCCCN1S(=O)(=O)c1ccc(OC)c(N2CCN(C(=O)C(Cl)(Cl)Cl)CC2)c1 (centres undefined) | inactive
29 | Cc1cnc(Nc2cccc(CCN3CCOCC3)c2)nc1NC(C)C | inactive
